Results reported in PubChem BioAssay AID1159580 (chemical genetic matrix, 2015).
The whole screen tested about 5,500 compounds, of which about 2,000 (36%) were called active. Another 18% or so got no clear call; they are omitted. Rule as the data show it: active = normalized growth mostly below about 0.91 (no sharp cut-off); inconclusive = no clear call, values can overlap the other calls; inactive = mostly above about 0.92. The list shows a part of the results.

Experiment: chemical genetic growth profiling, strain panel (AID 1159580);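 also: tested at 20 µM; growth read once vehicle control cultures reached saturation at 30 °C; 1 = growth at the plate median or of vehicle wells; lower values mean less growth of the strain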
Conditions: S. cerevisiae deletion strains, growth OD

Measured: normalized growth

CN1CCN(CC/C=C2/c3ccccc3Sc3ccc(S(=O)(=O)N(C)C)cc32)CC1
inactive: locus YAL040C, strain CLN3, stronger effect = lower value 0.997 | locus YCL061C, strain MRC1 (second series), stronger effect = lower value 1 | locus YDR363W, strain ESC2, stronger effect = lower value 0.983 | locus YER002W, strain NOP16, stronger effect = lower value 1.03 | locus YGR229C, strain SMI1, stronger effect = lower value 0.99 | locus YJR075W, strain HOC1, stronger effect = lower value 0.993 | locus YMR307W, strain GAS1, stronger effect = lower value 0.999 | locus YNL153C, strain GIM3, stronger effect = lower value 1.02 | locus YNL175C, strain NOP13, stronger effect = lower value 1.03 | locus YNL197C, strain WHI3, stronger effect = lower value 1.02 | locus YNL224C, strain SQS1, stronger effect = lower value 1.04 | locus YNL322C, strain KRE1, stronger effect = lower value 0.967 | locus YOR083W, strain WHI5 (second series), stronger effect = lower value 1.05 | locus YPL055C, strain LGE1, stronger effect = lower value 0.989
